# Compound activity deposited in PubChem by National Center for Advancing Translational Sciences (NCATS).
# Most compounds without a hit are left out; they make up all but 5.2% or so of the library.
# Sfp PPTase inh: qHTS Assay for Inhibitors of Bacillus subtilis Sfp phosphopantetheinyl transferase (PPTase); 4'-phosphopantetheinyl transferase ffp (Bacillus subtilis), Q9F4F7; Biochemical Sfp PPTase activity, qHTS; Potency, µM, without a hit: largest response in the series, negative = inhibition, actives largely listed as inhibitors; 310,000 compounds, 3.5% hits;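 also: the enzyme is Sfp with the accession as filed and its product quenches rhodamine fluorescence; potency is read from the fitted curve at half-maximal effect; 0% = enzyme reaction without inhibitor and -100% = no enzyme wells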
#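 After 15 min at room temperature with compound, 15 nM Sfp received 5 uM rhodamine-CoA plus 12.5 uM BHQ-2-ybbR (50 mM Hepes pH 7.6, 10 mM MgCl2). Rate came from the fluorescence difference over 30 min, ex 525/em 598 nm.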
# Tau FP inhib: qHTS for Inhibitors of Tau Fibril Formation, Fluorescence Polarization. Potency, µM (top dose mostly 57.7 µM), for the others: at the highest dose activity, negative = inhibition, most hits filed as inhibitors. K18 P301L tau heparin fibrillization, Alexa594 FP, 6 h. Microtubule-associated protein tau (Homo sapiens), P10636. 280,000 compounds, 0.39% hits; also: potency is read from the fitted curve at half-maximal effect; nearly all actives have a fitted effect of over 55% in size
# Target sequence (P10636 561-689 P618L limits assumed): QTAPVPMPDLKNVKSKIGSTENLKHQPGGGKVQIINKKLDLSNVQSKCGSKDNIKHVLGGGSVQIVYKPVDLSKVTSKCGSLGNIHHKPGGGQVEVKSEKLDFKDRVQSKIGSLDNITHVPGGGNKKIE
#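 Steps: dispense K18 P301L tau (15 uM plus 0.24 uM Alexa 594 tracer, final) in pH 7 sodium acetate; add compound; add heparin (20 uM final); incubate 6 hr, 37 C; add ThT (30 uM final); after 1 hr ambient, read FP.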
# Tau ThT inhib: qHTS for Inhibitors of Tau Fibril Formation, Thioflavin T Binding; recombinant tau K18 P301L, heparin-induced fibrillization, ThT fluorescence; Microtubule-associated protein tau (Homo sapiens), P10636; Potency, µM (top dose mostly 57.4 µM), without a hit: at the highest dose activity, negative = inhibition, actives largely listed as inhibitors; 270,000 compounds, 2.1% hits; also: potency is read from the fitted curve at half-maximal effect; nearly all actives have a fitted effect of over 55% in size
#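 Heparin-induced fibrillization of the P301L-mutant K18 repeat-domain fragment of human tau was followed by ThT binding in quantitative high-throughput format.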
# Tau fluor counter: Counterscreen qHTS for Inhibitors of Tau Fibril Formation, Fluorescence Polarization | tau K18 P301L Alexa594 fluorescence, heparin fibrillization | Potency, µM (doses to about 57.7 µM), without a hit: at the top dose activity change, negative = decrease | 280,000 compounds, 0.93% hits; also: potency is read from the fitted curve at half-maximal effect; nearly all actives have a fitted effect of over 55% in size
#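 Human tau K18 P301L (15 uM unlabeled, 0.24 uM Alexa 594-labeled) in 100 mM sodium acetate pH 7 with 20 uM heparin, 6 hr at 37 C. ThT 30 uM added, 1 hr ambient; Alexa 594 FP and total fluorescence read at 555/632 nm.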
# Coupling enz: qHTS Assay for Inhibitors of Fructose-1,6-bisphosphate Aldolase from Giardia Lamblia: Coupling assay counterscreen. 290,000 compounds, 0.67% hits. AID 2472, 2010. coupling enzyme system counterscreen, AmpLite Red fluorescence. activity change, negative = inhibition, % at 58.2 µM, hits read low; in the data active = activity change below about -30%
#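 Compounds tested against the coupling enzymes alone at 57.5 uM final; readout was AmpLite Red fluorescence (525/598 nm) after 20 min at RT.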
# * marks the source's active call; other numbers are inactive results; ? = inconclusive; / = no result given; [ ] = another dose, or the depositor's remark. Unless noted, calls follow the shape of the dose curve; as a rule, active = well fitted curve in the direction sought with a large enough effect; inconclusive = small, poorly fitted or top-dose-only effect, or another doubt; inactive = no such curve, though single readings can be large; an effect the other way counts as inactive or inconclusive. Unless noted, % is scaled to controls: 0 for no effect and ±100 for the full control effect.
SMILES,Sfp PPTase inh,Tau FP inhib,Tau ThT inhib,Tau fluor counter,Coupling enz
CC(C)OC(=O)c1c(NC(=O)c2ccco2)sc2c1CCCCC2,31.6µM*,?,?,-19.8%,5.1
O=C(O)/C=C\C(=O)Nc1ccc(N2CCN(c3ccc(F)cc3)CC2)cc1,?,-16.0%,5.62µM*,?,-7.9
CC(CCc1ccccc1)NC(=O)Cn1c(=O)nc(-c2ccccc2F)c2cc(Cl)ccc21 (stereo not given),/,-8.8%,?,-22.6%,/
COc1ccccc1Nc1c2c(nc3ccc(NC(=O)/C=C/c4cccc(OC)c4OC)cc13)CCCC2,/,-3.8%,14.1µM*,?,/
Cc1ccc(CNC(=O)CN2C(=O)CSc3ccc(S(=O)(=O)N4CCCC4)cc32)cc1,/,-4.5%,-10.8%,-25.1%,/
Cc1nnc(NC(=O)CSc2ccc(-c3ccccn3)nn2)s1,?,-15.4%,?,-13.5%,-0.5
O=C(NC1CC1)c1cc(-c2ccco2)nc2ccccc12,44.7µM*,-8.4%,/,-29.4%,0.3
COc1ccccc1NCC(=O)N/N=C/c1c(O)ccc2ccccc12,17.7%,/,/,/,-3.5
COc1ccc(CNC(=O)COC(=O)c2cc(-c3ccco3)nc3ccccc23)cc1,?,4.2%,?,?,-1.8
COc1ccccc1OCC(=O)NNC(=O)CCCC(=O)NNC(=O)COc1ccccc1OC,-0.6%,/,/,/,2.7
Cc1ccc(NC(=O)N2CCc3c([nH]c4ccccc34)C2c2ccccc2F)c(Cl)c1 (stereo not given),/,4.3%,-0.9%,-10.9%,/
Cn1c(N/N=C/c2ccccc2)nc2sc3c(c2c1=O)CCC3,-21.5%,5.8%,?,17.8µM*[quencher],-3.7
COc1ccc(OC)c(/C=N/NC(=O)CC(=O)NCc2ccccc2)c1,14.6%,-3.1%,-13.7%,-9.4%,-33.3*
COc1ccc(-c2cc(C3C4C=CCCC4(C)C(=O)N3Cc3ccccc3)ccc2F)cc1 (stereo not given),-28.1%,/,/,/,0.6
Cc1nc(COC(=O)c2cc(O)c3ccccc3c2O)cs1,28.2µM*,?,25.1µM*,?,-25.2
Cc1n[nH]c(=S)n(NC(=O)CC(=O)Nn2c(=S)[nH]nc(C)c2=O)c1=O,27.4%,2.7%,1.9%,4.8%,-43.4*
CCO/C=C1/C(=O)N(C)C(=O)c2cc(OC)ccc21,5.1%,1.5%,-14.2%,-8.5%,-42.7*
O=C1OC(c2ccccc2)=C/C1=C/c1cccs1,50.1µM*,?,3.16µM*,?,2.1
COc1cc2c(cc1NC(=O)Nc1ccc(C)cc1)oc1ccccc12,?,-6.5%,-3.9%,3.98µM*[quencher],-1.8
Cn1c(=O)c2c(nc(Oc3ccccc3)n2Cc2c(Cl)cccc2Cl)n(C)c1=O,/,1.0%,-1.9%,1.0%,/
c1ccc(Cc2nn3c(C4COc5ccccc5O4)nnc3s2)cc1 (stereo not given),14.1µM*,5.7%,?,-11.3%,5.0
Cc1cc(C)cc(NC(=O)Nc2ccc3nc(N4CCN(C)CC4)cc(C)c3c2)c1,/,?,?,7.94µM*[quencher],/
CCCCN=Cc1c(C)[nH]n(-c2ccccc2)c1=S,10µM*,-8.7%,?,-13.0%,-13.8
COc1cc(/C=N/NC(=O)C2=NNC(=O)C2C)ccc1O (stereo not given),50.1µM*,-3.2%,/,-23.3%,0.4
CN(C)c1ccc(C(CNC(=O)c2ccccc2Br)c2c[nH]c3ccccc23)cc1 (stereo not given),-4.0%,?,?,?,1.1
O=[N+]([O-])c1cc(/C=N/N2CCCCC2)ccc1Cl,1.0%,-0.1%,?,-11.6%,2.4
COc1ccc(-c2[nH]ncc2Oc2ccccc2OC)c(O)c1,6.8%,14.0%,-11.3%,25.1µM*[quencher],-3.6
O=C(O)c1ccc(-c2nc(-c3ccccc3)c(-c3ccccc3)[nH]2)cc1,8.4%,7.0%,-12.8%,-8.2%,12.4
